According to PubChem BioAssay AID1159580 (chemical genetic matrix, 2015):
“And” between values parts separate entries of the source, which are not always exact repeats. Equal entries are not always repeated. Screen size: about 5,500 compounds; about 2,000 (36%) were called active. Inconclusive results (about 18%) are left out. Rule as the data show it: active = normalized growth mostly below about 0.91 (no sharp cut-off); inconclusive = no clear call, values can overlap the other calls; inactive = mostly above about 0.92. This is one part of the list.

Assay: chemical genetic growth profiling, strain panel (AID 1159580);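 also: tested at 20 µM; growth read once vehicle control cultures reached saturation at 30 °C; 1 = growth at the plate median or of vehicle wells; lower values mean less growth of the strain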
Conditions: S. cerevisiae deletion strains, growth OD

Measured: normalized growth

COc1cc(/C=C/C(=O)O)ccc1O
inactive: locus YAL021C, strain ccr4, active compounds read low 1 | locus YAL026C, strain drs2, active compounds read low 1.01 | locus YAL030W, strain snc1, active compounds read low 1.01 | locus YBL061C, strain skt5, active compounds read low 1.01 | locus YBR009C, strain hhf1, active compounds read low 1.02 | locus YBR021W, strain FUR4, active compounds read low 1.01 | locus YBR023C, strain chs3, active compounds read low 1.01 | locus YBR171W, strain sec66, active compounds read low 1.01 | locus YBR229C, strain ROT2, active compounds read low 1.01 | locus YBR231C, strain swc5, active compounds read low 1.01 | locus YBR279W, strain paf1, active compounds read low 1.01 | locus YCL011C, strain gbp2, active compounds read low 1.01 | locus YCL016C, strain dcc1, active compounds read low 1.01 | locus YCL029C, strain bik1, active compounds read low 0.977 | locus YCL061C, strain MRC1, active compounds read low 1.02 | locus YCL069W, strain vba3, active compounds read low 0.998 | locus YCR088W, strain abp1, active compounds read low 1.01 | locus YDL005C, strain med2, active compounds read low 1.02 | locus YDL035C, strain GPR1, active compounds read low 1.01 | locus YDL040C, strain nat1, active compounds read low 1 | locus YDL074C, strain BRE1, active compounds read low 1 | locus YDL101C, strain DUN1, active compounds read low 1.02 | locus YDL185W, strain tfp1, active compounds read low 0.971 | locus YDL192W, strain arf1, active compounds read low 0.986 | locus YDR001C, strain nth1, active compounds read low 1.01 | locus YDR069C, strain doa4, active compounds read low 1.03 | locus YDR101C, strain arx1, active compounds read low 0.961 | locus YDR137W, strain rgp1, active compounds read low 1.01 | locus YDR150W, strain NUM1, active compounds read low 1 | locus YDR159W, strain sac3, active compounds read low 0.98 | locus YDR162C, strain NBP2, active compounds read low 0.992 | locus YDR195W, strain ref2 0.966 | locus YDR297W, strain sur2, active compounds read low 1.01 | locus YDR318W, strain mcm21, active compounds read low 0.997 | locus YDR334W, strain swr1, active compounds read low 1.01 | locus YDR335W, strain msn5, active compounds read low 1.01 | locus YDR388W, active compounds read low 0.979 | locus YDR392W, strain spt3, active compounds read low 0.985 | locus YDR502C, strain sam2, active compounds read low 0.984 | locus YEL003W, strain gim4, active compounds read low 1 | locus YEL037C, strain rad23, active compounds read low 1.01 | locus YEL061C, strain CIN8 (second series), active compounds read low 1.01 | locus YEL061C, strain CIN8, active compounds read low 0.972 | locus YER015W, strain faa2, active compounds read low 1.01 | locus YER016W, strain bim1, active compounds read low 1 | locus YER110C, active compounds read low 0.981 | locus YER111C, strain swi4, active compounds read low 1.01 | locus YER155C, strain BEM2 (second series), active compounds read low 0.999 | locus YER155C, strain BEM2, active compounds read low 1 | locus YER167W, strain BCK2, active compounds read low 0.973 | locus YFR010W, strain ubp6, active compounds read low 1.01 | locus YGL078C, strain dbp3, active compounds read low 0.983 | locus YGL086W, strain mad1, active compounds read low 0.952 | locus YGL167C, strain pmr1, active compounds read low 1.01 | locus YGL173C, strain kem1, active compounds read low 1.01 | locus YGL227W, strain vid30, active compounds read low 1.01 | locus YGL240W, strain doc1, active compounds read low 1.02 | locus YGL248W, strain PDE1, active compounds read low 1.02 | locus YGL253W, strain hxk2, active compounds read low 0.997 | locus YGR135W, strain pre9, active compounds read low 0.995 | locus YGR252W, strain gcn5, active compounds read low 1.07 | locus YHR013C, strain ard1, active compounds read low 0.996 | locus YHR027C, strain rpn1, active compounds read low 1 | locus YHR030C, strain SLT2, active compounds read low 0.993 and 1.02 | locus YHR079C, strain IRE1 (second series), active compounds read low 0.972 | locus YHR079C, strain IRE1, active compounds read low 1.05 | locus YHR094C, strain hxt1, active compounds read low 0.966 | locus YHR129C, strain ARP1, active compounds read low 1 | locus YHR142W, strain chs7, active compounds read low 1.01 | locus YHR200W, strain rpn10, active compounds read low 0.989 | locus YIL066C, strain RNR3, active compounds read low 1 | locus YIL073C, strain SPO22, active compounds read low 0.99 | locus YIL125W, strain kgd1, active compounds read low 0.968 | locus YIR030C, strain dcg1, active compounds read low 0.983 | locus YJL092W, strain hpr5, active compounds read low 1.01 | locus YJL095W, strain BCK1 (second series), active compounds read low 1.01 | locus YJL095W, strain BCK1, active compounds read low 1.03 and 1 | locus YJL115W, strain asf1, active compounds read low 1.01 | locus YJL129C, strain trk1, active compounds read low 1.01 | locus YJL134W, strain LCB3, active compounds read low 0.999 | locus YJL154C, strain vps35, active compounds read low 1 | locus YJL164C, strain tpk1, active compounds read low 1 | locus YJL166W, strain qcr8, active compounds read low 1.02 | locus YJL168C, strain set2, active compounds read low 0.984 | locus YJL187C, strain SWE1 (second series), active compounds read low 1.01 | locus YJR043C, strain POL32, active compounds read low 1.03 | locus YJR066W, strain TOR1, active compounds read low 0.995 | locus YKL009W, strain mrt4, active compounds read low 1.01 | locus YKL068W, active compounds read low 0.974 | locus YKL085W, strain MDH1 (second series), active compounds read low 0.977 | locus YKL085W, strain MDH1, active compounds read low 0.977 | locus YKL160W, strain elf1, active compounds read low 1.01 | locus YKL190W, strain CNB1, active compounds read low 0.995 | locus YKR001C, strain vps1, active compounds read low 0.967 | locus YKR026C, strain gcn3, active compounds read low 1.02 | locus YKR091W, strain srl3, active compounds read low 1.01 | locus YLL001W, strain dnm1, active compounds read low 1.01 | locus YLL026W, active compounds read low 1.01 | locus YLL041C, strain sdh2, active compounds read low 1.01 | locus YLR027C, strain aat2, active compounds read low 1.01 | locus YLR039C, strain RIC1, active compounds read low 0.99 | locus YLR058C, strain SHM2, active compounds read low 1.01 | locus YLR102C, strain apc9, active compounds read low 0.98 | locus YLR113W, strain HOG1, active compounds read low 0.958 | locus YLR221C, strain rsa3, active compounds read low 1.01 | locus YLR258W, strain gsy2, active compounds read low 1.01 | locus YLR262C, strain YPT6 (second series), active compounds read low 1.01 | locus YLR262C, strain YPT6, active compounds read low 1.01 | locus YLR268W, strain sec22, active compounds read low 0.967 | locus YLR320W, strain mms22, active compounds read low 1 | locus YLR330W, strain CHS5, active compounds read low 1.01 | locus YLR342W, strain FKS1 (second series), active compounds read low 1.02 | locus YLR342W, strain FKS1, active compounds read low 1.02 | locus YLR357W, strain rsc2, active compounds read low 1.01 | locus YLR370C, strain arc18, active compounds read low 1.02 | locus YLR371W, strain rom2, active compounds read low 0.936 | locus YLR384C, strain iki3, active compounds read low 1.01 | locus YLR418C, strain cdc73, active compounds read low 0.968 | locus YML016C, strain PPZ1, active compounds read low 1.01 | locus YML032C, strain rad52, active compounds read low 1.01 | locus YML120C, strain ndi1, active compounds read low 1 | locus YML124C, strain tub3, active compounds read low 0.984 | locus YMR058W, strain fet3, active compounds read low 1.02 | locus YMR078C, strain ctf18, active compounds read low 0.984 | locus YMR125W, strain sto1, active compounds read low 1 | locus YMR129W, active compounds read low 1.01 | locus YMR205C, strain PFK2, active compounds read low 1.01 | locus YMR223W, strain ubp8, active compounds read low 1.01 | locus YMR231W, strain pep5, active compounds read low 1.01 | locus YMR263W, strain SAP30, active compounds read low 1 | locus YMR307W, strain GAS1, active compounds read low 0.99 | locus YNL067W, strain RPL9B, active compounds read low 1 | locus YNL071W, strain lat1, active compounds read low 1 | locus YNL183C, strain NPR1, active compounds read low 1 | locus YNL209W, strain ssb2, active compounds read low 1.01 | locus YNL233W, strain BNI4, active compounds read low 1.01 | locus YNL248C, strain rpa49, active compounds read low 1.01 | locus YNL250W, strain rad50, active compounds read low 0.995 | locus YNL271C, strain bni1, active compounds read low 1 | locus YNL298W, strain CLA4, active compounds read low 0.981 | locus YNL307C, strain MCK1, active compounds read low 0.977 | locus YNL322C, strain KRE1 (second series), active compounds read low 1.01 | locus YNL322C, strain KRE1, active compounds read low 0.999 | locus YNR049C, strain mso1, active compounds read low 1.01 | locus YNR052C, strain pop2, active compounds read low 0.991 | locus YOL012C, strain htz1 0.646 | locus YOL147C, strain pex11, active compounds read low 0.969 | locus YOR001W, strain rrp6, active compounds read low 1.06 | locus YOR061W, strain CKA2, active compounds read low 1.01 | locus YOR069W, strain VPS5, active compounds read low 0.995 | locus YOR070C, strain gyp1, active compounds read low 1.01 | locus YOR080W, strain dia2, active compounds read low 1.01 | locus YOR083W, strain WHI5, active compounds read low 1.02 | locus YOR106W, strain vam3, active compounds read low 1.03 | locus YOR136W, strain idh2, active compounds read low 0.974 | locus YOR144C, strain elg1, active compounds read low 0.977 | locus YOR184W, strain ser1, active compounds read low 1.01 | locus YOR231W, strain MKK1, active compounds read low 1.03 | locus YOR265W, strain rbl2, active compounds read low 1 | locus YOR270C, strain vph1, active compounds read low 0.994 | locus YOR290C, strain snf2, active compounds read low 1.01 | locus YOR316C, strain cot1, active compounds read low 0.981 | locus YPL051W, strain arl3, active compounds read low 1.01 | locus YPL078C, strain atp4, active compounds read low 1.02 | locus YPL106C, strain sse1, active compounds read low 1.01 | locus YPL240C, strain hsp82, active compounds read low 1.02 | locus YPL241C, strain CIN2, active compounds read low 0.999 | locus YPL256C, strain CLN2, active compounds read low 1 | locus YPR119W, strain clb2, active compounds read low 0.975 | locus YPR141C, strain kar3, active compounds read low 0.975 | locus YPR163C, strain tif3, active compounds read low 0.977 | locus YPR167C, strain met16, active compounds read low 0.992 | strain wtn01, active compounds read low 0.968
